Here are results for 10 compounds from publication PMC5540273 (PLoS ONE, 2017).

Molecules are shown by their SMILES. Several values for one entry are separate records, joined by “and”; a condition that tells them apart may be missing. Equal values may be shown once. Read-outs that look alike come from different tables or passages of the source.

In one assay the test system is T1, PRKR.
T1 construct: gene EIF2AK2
The following applies: concentration: 1 μM, replicates: in singlicate; n = 1.

Another assay concerns PRKX. The following applies: concentration: 1 μM, replicates: in singlicate; n = 1.
Another assay has as its system PRP4. The following applies: concentration: 1 μM, replicates: in singlicate; n = 1.
The test system of another assay is T2, PYK2.
T2 construct: gene PTK2B
The following applies: concentration: 1 μM, replicates: in singlicate; n = 1.

In a further assay the test system is QSK. As to conditions: concentration: 1 μM, replicates: in singlicate, n = 1.
A further assay has as its system RAF1. As to conditions: concentration: 1 μM, replicates: in singlicate, n = 1.
A further assay deals with RET. As to conditions: concentration: 1 μM, replicates: in singlicate, n = 1.
A further assay relates to RIOK1. As to conditions: concentration: 1 μM, replicates: in singlicate, n = 1.
In the next assay the test system is RIOK2. The following applies: concentration: 1 μM, replicates: in singlicate, n = 1.
The test system of the next assay is RIOK3. The following applies: concentration: 1 μM, replicates: in singlicate, n = 1.
The subject of another assay is RIPK1. As to conditions: concentration: 1 μM, replicates: in singlicate, n = 1.
Another assay has as its system RIPK2. As to conditions: concentration: 1 μM, replicates: in singlicate, n = 1.
The test system of the next assay is RIPK4. The following applies: concentration: 1 μM, replicates: in singlicate, n = 1.
The subject of another assay is RIPK5. The following applies: concentration: 1 μM, replicates: in singlicate, n = 1.
A further assay has as its system ROCK1. As to conditions: concentration: 1 μM, replicates: in singlicate, n = 1.
The test system of a further assay is ROCK2. As to conditions: concentration: 1 μM, replicates: in singlicate, n = 1.
Another assay has as its system ROS1. The following applies: concentration: 1 μM, replicates: in singlicate, n = 1.
For assay [1], the system named is RPS6KA4(Kin.Dom.1-N-terminal). As to conditions: concentration: 1 μM, replicates: in singlicate, n = 1.
Assay [2] concerns RPS6KA4(Kin.Dom.2-C-terminal). The following applies: concentration: 1 μM, replicates: in singlicate, n = 1.
In assay [3] the test system is RPS6KA5(Kin.Dom.1-N-terminal). As to conditions: concentration: 1 μM, replicates: in singlicate; n = 1.
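Note: KINOMEscan kinase panel screen.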

Consider `CC(C)N1CCC(n2cnc(-c3ccc(F)cc3)c2-c2ccnc(N)n2)CC1` [SB-223132], for which the “%Inh” value with PRKR is given as 18%; with PRKX it was 0%; in the assay with PRP4, 41%; in the assay with PYK2 it was 12%; in the assay on QSK it was 0%; with RAF1 it was 33%. The “%Inh” value in the assay on RET was found to be 2%; in the assay on RIOK1, 0%; in the assay on RIOK2 it was 0%; in the assay on RIOK3, 60%; in the assay with RIPK1, 4%; in the assay on RIPK2, 48%. In addition, the “%Inh” value in the assay with RIPK4 was found to be 0%; in the assay on RIPK5, 0%; with ROCK1, 1%; in the assay on ROCK2, 0%; with ROS1 it was 0%; in assay [1], 14%. The “%Inh” value is 0% in assay [2] and 7% in [3].
In the case of `CNc1nccc(-c2c(-c3ccc(F)cc3)ncn2CCCN2CCOCC2)n1` [SB-222516], the “%Inh” value with PRKR came out at 0%; with PRKX, 0%; in the assay with PRP4 it was 0%; in the assay with PYK2, 4%; in the assay with QSK, 19%; in the assay with RAF1 it was 0%. The “%Inh” value with RET came out at 7%; in the assay on RIOK1, 25%; with RIOK2 it was 0%; in the assay on RIOK3, 24%; in the assay on RIPK1, 9%; in the assay on RIPK2, 0%. The “%Inh” value in the assay on RIPK4 is 33%; in the assay with RIPK5, 0%; in the assay on ROCK1, 4%; in the assay with ROCK2, 0%; in the assay with ROS1, 3%; in [1], 27%. The “%Inh” value in [2] is listed as 1%; in assay [3], 8%.
With `CC(C)(C)c1ccc(-n2cnc3c(N)ncnc32)cc1` [SKF-97263], the “%Inh” value was 0% with PRKR; 19% in the assay on PRKX; 7% in the assay with PRP4; 4% with PYK2; 0% with QSK; 0% in the assay on RAF1. Besides, the “%Inh” value is listed as 8% in the assay on RET; 22% in the assay on RIOK1; 26% in the assay with RIOK2; 23% in the assay on RIOK3; 1% in the assay on RIPK1; 0% with RIPK2. For the same compound, the “%Inh” value is on record as 16% in the assay on RIPK4; 14% with RIPK5; 0% with ROCK1; 0% in the assay on ROCK2; 15% with ROS1; 0% in assay [1]. The “%Inh” value was determined as 2% in assay [2] and 19% in assay [3].
For `O=C(NCCCN1CCCC1=O)c1cnc(NCc2cc(Cl)ccc2Cl)nc1NC1CCNCC1`, the “%Inh” value with PRKR is given as 0%; in the assay on PRKX, 0%; in the assay with PRP4 it was 2%; in the assay on PYK2, 0%; in the assay on QSK it was 0%; in the assay on RAF1, 0%. Besides, the “%Inh” value in the assay on RET is reported as 8%; with RIOK1 it was 0%; in the assay with RIOK2, 0%; in the assay on RIOK3, 8%; with RIPK1, 0%; in the assay on RIPK2, 0%. Moreover, the “%Inh” value in the assay on RIPK4 is given as 0%; in the assay with RIPK5 it was 0%; with ROCK1, 0%; with ROCK2, 0%; with ROS1, 0%; in [1] it was 15%. Moreover, the “%Inh” value in [2] and in assay [3] was 0% each time.
In the case of `Cc1ccc(C)c(NC(=O)NCCNc2ccnc(Nc3ccc(F)cc3)n2)c1` [GSK1379878], the “%Inh” value with PRKR is on record as 0%; in the assay on PRKX it was 0%; in the assay with PRP4 it was 48%; with PYK2, 7%; in the assay on QSK it was 0%; with RAF1, 42%. The “%Inh” value was determined as 3% in the assay with RET; 36% with RIOK1; 0% in the assay with RIOK2; 37% with RIOK3; 4% with RIPK1; 0% in the assay on RIPK2. For the same compound, the “%Inh” value with RIPK4 is on record as 0%; in the assay with RIPK5 it was 9%; in the assay with ROCK1 it was 7%; in the assay with ROCK2 it was 0%; in the assay on ROS1, 16%; in assay [1], 0%. In addition, the “%Inh” value in [2] and in assay [3] was 0% each time.
Consider `CSc1ccc(NC2=C(c3ccccc3Cl)C(=O)NC2=O)cc1` [SB-342411], for which the “%Inh” value turned out to be 0% in the assay with PRKR; 0% with PRKX; 0% with PRP4; 0% in the assay on PYK2; 8% in the assay on QSK; 15% in the assay with RAF1. The “%Inh” value with RET was determined as 14%; in the assay with RIOK1, 16%; in the assay with RIOK2 it was 0%; in the assay with RIOK3 it was 0%; with RIPK1, 0%; with RIPK2, 32%. For the same compound, the “%Inh” value was determined as 6% with RIPK4; 0% in the assay on RIPK5; 0% in the assay with ROCK1; 0% in the assay with ROCK2; 0% in the assay on ROS1; 0% in assay [1]. The results for the “%Inh” value in assay [2] and in assay [3] were 0% and 5%, respectively.
On to `Cn1ccc2ncnc(Nc3ccc(Oc4cccc(Cl)c4)c(Cl)c3)c21`, for which the “%Inh” value in the assay with PRKR is given as 0%; in the assay with PRKX it was 11%; in the assay with PRP4, 11%; in the assay with PYK2 it was 27%; in the assay with QSK, 2%; in the assay with RAF1, 0%. The “%Inh” value was found to be 10% with RET; 0% in the assay with RIOK1; 18% with RIOK2; 3% in the assay on RIOK3; 0% in the assay with RIPK1; 47% in the assay on RIPK2. Also, the “%Inh” value in the assay on RIPK4 amounted to 0%; with RIPK5, 40%; with ROCK1, 3%; with ROCK2 it was 0%; in the assay on ROS1, 0%; in [1], 0%. Besides, the “%Inh” value in assay [2] is on record as 1%; in assay [3], 19%.
With `COc1ccc(-c2nc3n(c2-c2ccncc2)CCC3)cc1` [SKF-104493], the “%Inh” value is 0% in the assay with PRKR; 0% with PRKX; 13% in the assay on PRP4; 6% in the assay with PYK2; 29% and 5% in the assay on QSK (1 µM); 0% and 15% in the assay with RAF1 (1 µM). Besides, the “%Inh” value in the assay on RET (1 µM) was 0% and 10%; with RIOK1 (1 µM), 24% and 4%; with RIOK2 (1 µM) it was 20% and 0%; in the assay on RIOK3 (1 µM), 0% and 10%; in the assay with RIPK1 (1 µM) it was 0% and 20%; in the assay with RIPK2 (1 µM), 40% and 46%. The “%Inh” value is 9% and 12% in the assay with RIPK4 (1 µM); 19% and 0% with RIPK5 (1 µM); 21% and 5% with ROCK1 (1 µM); 29% and 0% in the assay with ROCK2 (1 µM); 10% and 28% in the assay on ROS1 (1 µM); 7% and 0% in assay [1] (1 µM). For the same compound, the “%Inh” value in [2] (1 µM) was 2% and 0%; in assay [3] it was 0%.
As to `CNc1nccc(-c2c(-c3ccc(F)cc3)ncn2C2CCN(C)CC2)n1` [SB-222903], the “%Inh” value in the assay with PRKR was found to be 11%; with PRKX, 0%; in the assay on PRP4 it was 0%; in the assay with PYK2, 0%; with QSK, 0%; in the assay on RAF1, 0%. In addition, the “%Inh” value in the assay on RET came out at 0%; in the assay with RIOK1, 0%; with RIOK2, 0%; in the assay with RIOK3 it was 3%; in the assay on RIPK1, 3%; in the assay on RIPK2, 40%. Besides, the “%Inh” value in the assay with RIPK4 stood at 0%; in the assay with RIPK5, 2%; in the assay with ROCK1, 56%; in the assay with ROCK2, 0%; with ROS1, 0%; in assay [1] it was 15%. In addition, the “%Inh” value in [2] and in assay [3] was 0% in each case.
As to `COc1ccc(Nc2nccc(N3CCC(NC(=O)c4cccc(NC(C)=O)c4)C3)n2)cc1` (centres unmarked) [GSK1379732], the “%Inh” value with PRKR was found to be 0%; in the assay on PRKX, 0%; with PRP4, 48%; in the assay on PYK2 it was 0%; in the assay with QSK, 0%; in the assay on RAF1, 0%. The “%Inh” value in the assay with RET stood at 0%; in the assay on RIOK1 it was 37%; in the assay on RIOK2 it was 0%; with RIOK3, 0%; with RIPK1 it was 21%; with RIPK2, 7%. Besides, the “%Inh” value in the assay on RIPK4 came to 0%; in the assay with RIPK5 it was 0%; in the assay on ROCK1 it was 33%; in the assay on ROCK2 it was 50%; in the assay on ROS1 it was 8%; in assay [1], 21%. Besides, the figures for the “%Inh” value in [2] and in assay [3] were 0% and 9%, respectively.
